{"source": "paper PMC5540273", "about": "(PLoS ONE, 2017);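 also: KINOMEscan kinase panel screen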", "data": [{"system": "SBK1", "details": "concentration: 1 μM, replicates: in singlicate; n = 1", "units": {"%Inh": "%"}, "values": [{"compound": "CN(c1ccc(NC(=O)Nc2cc(C(F)(F)F)ccc2F)cc1)c1ccnc(Nc2ccc(S(N)(=O)=O)cc2)n1", "note": "[GW809893]", "%Inh": 0}, {"compound": "Nc1ncnc2c1nc(-c1ccccc1)n2-c1ccccc1", "note": "[SKF-97293]", "%Inh": 53}, {"compound": "CN1CCN(CCCNc2nccc(-c3c(-c4ccc(F)cc4)nn4cc(C(F)(F)F)ccc34)n2)CC1", "note": "[GW621581]", "%Inh": 8}, {"compound": "O=C(Nc1cccc(-c2nn3ccccc3c2-c2ccnc(Nc3cccc(C(F)(F)F)c3)n2)c1)c1c(F)cccc1F", "note": "[GSK292658]", "%Inh": 20}, {"compound": "COc1cc(Nc2nccc(N3CCC(NC(=O)Nc4cccc(C(C)=O)c4)C3)n2)cc(OC)c1OC", "note": "(stereo not shown) [GSK1379753]", "%Inh": 11}, {"compound": "Cl.Cl.NCC(C(=O)Nc1cc(Br)c(-c2ccnc3[nH]ccc23)s1)c1ccccc1", "note": "(stereo not shown) [GSK1269851]", "%Inh": 3}, {"compound": "COc1ccc(Nc2nccc(NCCNC(=O)c3cc4ccccc4s3)n2)cc1", "note": "[GSK1379896]", "%Inh": 20}, {"compound": "Cc1ccc(F)c(C(=O)Nc2cccc(-c3nn4ccccc4c3-c3ccnc(Nc4cccc(F)c4)n3)c2)c1F", "note": "[GSK361061]", "%Inh": 100}, {"compound": "Cl.Cl.NCC(NC(=O)c1cc(-c2ccccc2)c(-c2ccnc3[nH]ccc23)s1)c1ccccc1", "note": "(stereo not shown) [GSK1321561]", "%Inh": 11}, {"compound": "Cc1cccc(Nc2nc(N[C@H]3CCNC3)ncc2C(N)=O)c1.Cl", "note": "[GSK2197149]", "%Inh": 42}, {"compound": "COc1cccc(C2=C(Nc3ccc(Cl)c(C(=O)O)c3)C(=O)NC2=O)c1", "note": "[SB-390769]", "%Inh": 99.9}, {"compound": "O=C(Nc1cccc(-c2nn3ccccc3c2-c2ccnc(Nc3cccc(F)c3)n2)c1)c1c(F)ccc(F)c1Cl", "note": "[GSK357952]", "%Inh": 12}, {"compound": "COc1cccc(NC(=O)NC2CCN(c3ccnc(Nc4cc(OC)c(OC)c(OC)c4)n3)C2)c1", "note": "(stereo not shown) [GSK1379763]", "%Inh": 15}, {"compound": "O=c1[nH]cc(-c2ccc(N3CCOCC3)cc2)c2sc(-c3cn[nH]c3)cc12", "note": "[GSK2276055]", "%Inh": 0}, {"compound": "CC(C)(C)c1ccc2nccc(Nc3cccc(O)c3)c2c1", "note": "[GW856795]", "%Inh": 0}, {"compound": "COc1ccc(Nc2nccc(N3CCC(NC(=O)Nc4cccc(OC)c4)C3)n2)cc1", "note": "(stereo not shown) [GSK1379742]", "%Inh": 0}, {"compound": "CCS(=O)(=O)c1ccc(OC)c(Nc2nccc(-c3c(-c4cccc(NC(=O)c5c(F)cccc5F)c4)nn4ncccc34)n2)c1", "note": "[GSK326180]", "%Inh": 0}, {"compound": "CC(C)c1nc(-c2cccc(NS(=O)(=O)c3c(F)cccc3F)c2F)c(-c2ccnc(Nc3ccc(N4CCOCC4)nc3)n2)s1", "note": "[GSK2008607]", "%Inh": 40}, {"compound": "Fc1ccc(-c2ncn(C3CCNCC3)c2-c2ccnc(Oc3ccc(-c4ccccc4)cc3)n2)cc1", "note": "[SB-245391]", "%Inh": 52}, {"compound": "O=C(Nc1n[nH]c2cc(-c3ccoc3)ccc12)C1CC1", "note": "[SB-738481]", "%Inh": 0}, {"compound": "Nc1ncc(-c2cccnc2)c2scc(-c3ccc4c(c3)CCN4C(=O)Cc3ccccc3)c12", "note": "[GSK683281]", "%Inh": 25}, {"compound": "Nc1ncc(-c2ccc3nccc(-c4ccncc4)c3c2)cc1S(=O)(=O)N1CCOCC1", "note": "[GSK1627798]", "%Inh": 3}, {"compound": "C[C@@H]1CC[C@@H](C(=O)Nc2ccccc2)CN1c1cc(-c2ccc3c(N)n[nH]c3c2)nc(N)n1", "note": "[GSK2286062]", "%Inh": 26}, {"compound": "Cn1cc(-c2ccc3c(c2)CCN3C(=O)Cc2cccc(F)c2)c2c(N)ncnc21", "note": "[GSK2603358]", "%Inh": 30}, {"compound": "Cc1ccc(C(=O)N2CC[C@@H](O)C2)cc1-n1c(C)cc(OCc2ccc(F)cc2F)c(Br)c1=O", "%Inh": 0}, {"compound": "CN1CCN(Cc2cccc(-c3ccc4c(Nc5ccc(Oc6ccccc6)cc5)ccnc4c3)c2)CC1", "note": "[GW578342]", "%Inh": 11}, {"compound": "CN(C)S(=O)(=O)c1cc(-c2ccc3nccc(-c4cccc(S(N)(=O)=O)c4)c3c2)cnc1N", "note": "[GSK1669921]", "%Inh": 15}, {"compound": "COc1cc(Nc2nccc(-c3c(-c4cccc(NC(=O)c5c(F)cccc5F)c4)nn4ncccc34)n2)cc(OC)c1OC", "note": "[GSK327238]", "%Inh": 28}, {"compound": "COCCOCCOc1cc2ncc3c4ccc(C#N)cc4[nH]c3c2cc1OC", "%Inh": 81}, {"compound": "Cc1ccc(C(=O)Nc2ccc(Nc3ccnc4cc(-c5nccs5)ccc34)cc2O)cc1.Cl", "note": "[GW494702]", "%Inh": 6}, {"compound": "CC(=O)N1CCN(c2ccc(Nc3nccc(-c4sc(C(C)C)nc4-c4cccc(NS(=O)(=O)c5cccc(Cl)c5)c4)n3)cn2)CC1", "note": "[GSK1660437]", "%Inh": 16}]}]}
